The whole screen tested about 5,500 compounds, of which about 2,000 (36%) were called active. About 18% were inconclusive and are not listed. Cut-off read from the data, not from the text of the source: active = normalized growth mostly below about 0.91 (no sharp cut-off); inconclusive = no clear call, values can overlap the other calls; inactive = mostly above about 0.92. This is one part of the list.
Assay: chemical genetic growth profiling, strain panel (AID 1159580);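 note: tested at 20 µM; growth read once vehicle control cultures reached saturation at 30 °C; 1 = growth at the plate median or of vehicle wells; lower values mean less growth of the strain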
Conditions: growth OD
[1] = S. cerevisiae deletion strains, locus YAL013W, strain DEP1, hits give low values
[2] = S. cerevisiae deletion strains, locus YDR150W, strain NUM1, hits give low values
[3] = S. cerevisiae deletion strains, locus YGR229C, strain SMI1, hits give low values
[4] = S. cerevisiae deletion strains, locus YNL153C, strain GIM3, hits give low values
[5] = S. cerevisiae deletion strains, locus YNL322C, strain KRE1, hits give low values
[6] = S. cerevisiae deletion strains, locus YBR229C, strain ROT2, hits give low values
[7] = S. cerevisiae deletion strains, locus YDL101C, strain DUN1, hits give low values
[8] = S. cerevisiae deletion strains, locus YEL061C, strain CIN8, hits give low values
[9] = S. cerevisiae deletion strains, locus YGR078C, strain PAC10, hits give low values
[10] = S. cerevisiae deletion strains, locus YHR030C, strain SLT2, hits give low values
[11] = S. cerevisiae deletion strains, locus YHR087W, strain rtc3, hits give low values
[12] = S. cerevisiae deletion strains, locus YJR043C, strain POL32, hits give low values
[13] = S. cerevisiae deletion strains, locus YJR075W, strain HOC1, hits give low values
[14] = S. cerevisiae deletion strains, locus YLR039C, strain RIC1, hits give low values
[15] = S. cerevisiae deletion strains, locus YLR058C, strain SHM2 (second series), hits give low values
[16] = S. cerevisiae deletion strains, locus YLR085C, strain ARP6, hits give low values
[17] = S. cerevisiae deletion strains, locus YLR262C, strain YPT6, hits give low values
[18] = S. cerevisiae deletion strains, locus YML094W, strain GIM5, hits give low values
[19] = S. cerevisiae deletion strains, locus YMR219W, strain ESC1, hits give low values
[20] = S. cerevisiae deletion strains, locus YMR263W, strain SAP30, hits give low values
[21] = S. cerevisiae deletion strains, locus YMR307W, strain GAS1, hits give low values
[22] = S. cerevisiae deletion strains, locus YNL128W, strain TEP1, hits give low values
[23] = S. cerevisiae deletion strains, locus YNL298W, strain CLA4 (second series), hits give low values
[24] = S. cerevisiae deletion strains, locus YNR030W, strain Alg12, hits give low values
[25] = S. cerevisiae deletion strains, locus YPL055C, strain LGE1, hits give low values
[26] = S. cerevisiae deletion strains, locus YPL241C, strain CIN2, hits give low values
[27] = S. cerevisiae deletion strains, locus YPR135W, strain CTF4, hits give low values
[28] = S. cerevisiae deletion strains, locus YKL190W, strain CNB1, hits give low values
[29] = S. cerevisiae strains, strain wild type, hits give low values

Measured: normalized growth

Clc1ccc(N2CC3CCC(C2)N3)nn1
inactive: [1] 1.04 | S. cerevisiae deletion strains, locus YAL040C, strain CLN3, hits give low values 1.01 | S. cerevisiae deletion strains, locus YCL061C, strain MRC1 (second series), hits give low values 1.01 | [2] 1 | S. cerevisiae deletion strains, locus YDR363W, strain ESC2, hits give low values 1.01 | S. cerevisiae deletion strains, locus YER002W, strain NOP16, hits give low values 1 | [3] 1.03 | [4] 1.01 | S. cerevisiae deletion strains, locus YNL175C, strain NOP13, hits give low values 0.995 | S. cerevisiae deletion strains, locus YNL197C, strain WHI3, hits give low values 1 | S. cerevisiae deletion strains, locus YNL224C, strain SQS1, hits give low values 1 | [5] 1.04 | S. cerevisiae deletion strains, locus YOR083W, strain WHI5 (second series), hits give low values 0.959

O=C(N/N=C\c1cccs1)c1ccccc1CO
inactive: [1] 0.998 | [6] 1.01 | [7] 0.997 | S. cerevisiae deletion strains, locus YDL134C, strain PPH21, hits give low values 1 | [2] 1 | [8] 0.994 | [9] 0.994 | [3] 1 | [10] 1 | [11] 1 | S. cerevisiae deletion strains, locus YJL187C, strain SWE1, hits give low values 0.989 | [12] 0.999 | [13] 0.995 | [14] 0.999 | [15] 1.01 | [16] 0.996 | [17] 1.04 | [18] 0.986 | [19] 1 | [20] 0.997 | [21] 1 | [22] 1.01 | [4] 0.99 | [23] 1 | [5] 0.996 | [24] 1.01 | S. cerevisiae deletion strains, locus YOL006C, strain TOP1, hits give low values 0.994 | [25] 1.01 | [26] 0.992 | [27] 1.04

CCOC(=O)N/N=C\c1cccs1
inactive: [1] 0.995 | [6] 1 | [7] 0.982 | [2] 0.996 | [8] 1 | [9] 1 | [10] 1.05 | [11] 0.992 | [12] 0.984 | [13] 0.972 | [28] 1.01 | [14] 1.07 | [15] 1.02 | [16] 1.01 | [17] 1.05 | [18] 0.996 | [19] 1 | [20] 0.997 | [21] 1.02 | [22] 1 | [4] 0.996 | [23] 1.03 | [5] 1.01 | [24] 1 | [25] 1.01 | [26] 0.993 | [27] 0.948 | [29] 1.01

NC(=S)N/N=C\c1cccs1
active: [13] 0.829 | [16] 0.562 | [19] 0.873 | [4] 0.898 | [24] 0.737
inactive: [1] 0.984 | [6] 0.96 | [7] 0.979 | [2] 0.962 | [8] 0.945 | [9] 0.98 | [3] 1.01 | [10] 0.992 | [11] 1.02 | [12] 0.973 | [28] 1 | [14] 1.11 | [15] 1 | [17] 1.08 | [18] 0.92 | [20] 0.997 | [22] 1 | [23] 0.955 | [5] 1.02 | [25] 0.915 | [26] 1.06 | [27] 1.02 | [29] 1

NC(=S)N/N=C\c1ccccc1
active: [8] 0.902 | [16] 0.301 | [21] 0.579 | [23] 0.836
inactive: [1] 0.991 | [6] 1.02 | [7] 0.987 | [2] 0.963 | [9] 1.02 | [10] 0.823 | [11] 1.06 | [12] 1 | [13] 1.04 | [28] 0.973 | [14] 1.13 | [15] 1.01 | [17] 1.08 | [18] 0.872 | [19] 1 | [20] 0.982 | [4] 0.971 | [5] 1.03 | [24] 0.925 | [25] 0.872 | [26] 0.983 | [27] 0.886 | [29] 0.974

O=[N+]([O-])c1ccccc1CS(=O)(=O)c1nc2ccccc2s1
inactive: S. cerevisiae deletion strains, locus YDL214C, strain PRR2, hits give low values 0.884 | S. cerevisiae deletion strains, locus YDR477W, strain SNF1, hits give low values 0.728 | S. cerevisiae deletion strains, locus YER123W, strain YCK3, hits give low values 0.821 | S. cerevisiae deletion strains, locus YER133W, strain GLC7, hits give low values 0.773 | S. cerevisiae deletion strains, locus YFR003C, strain YPI1, hits give low values 0.904 | S. cerevisiae deletion strains, locus YFR019W, strain FAB1, hits give low values 0.933 | S. cerevisiae deletion strains, locus YGR040W, strain KSS1, hits give low values 0.791 | S. cerevisiae deletion strains, locus YGR052W, strain FMP48, hits give low values 0.835 | S. cerevisiae deletion strains, locus YGR092W, strain DBF2, hits give low values 0.537 | S. cerevisiae deletion strains, locus YHR079C, strain IRE1, hits give low values 0.946 | S. cerevisiae deletion strains, locus YHR082C, strain KSP1, hits give low values 0.949 | S. cerevisiae deletion strains, locus YHR205W, strain SCH9, hits give low values 0.933 | S. cerevisiae deletion strains, locus YIL147C, strain SLN1, hits give low values 0.894 | S. cerevisiae deletion strains, locus YJL095W, strain BCK1, hits give low values 0.616 | S. cerevisiae deletion strains, locus YJL128C, strain PBS2, hits give low values 0.953 | S. cerevisiae deletion strains, locus YJL157C, strain FAR1, hits give low values 0.867 | S. cerevisiae deletion strains, locus YJR066W, strain TOR1 (second series), hits give low values 0.832 | S. cerevisiae deletion strains, locus YJR066W, strain TOR1, hits give low values 0.753 | S. cerevisiae deletion strains, locus YKL067W, strain YNK1, hits give low values 0.921 | S. cerevisiae deletion strains, locus YKL101W, strain HSL1, hits give low values 0.902 | S. cerevisiae deletion strains, locus YLR113W, strain HOG1, hits give low values 0.887 | S. cerevisiae deletion strains, locus YLR133W, strain CKI1, hits give low values 0.916 | S. cerevisiae deletion strains, locus YML070W, strain DAK1, hits give low values 0.881 | S. cerevisiae deletion strains, locus YMR001C, strain CDC5, hits give low values 0.891 | S. cerevisiae deletion strains, locus YMR205C, strain PFK2 (second series), hits give low values 0.91 | S. cerevisiae deletion strains, locus YNL020C, strain ARK1, hits give low values 0.918 | S. cerevisiae deletion strains, locus YNL183C, strain NPR1, hits give low values 0.871 | S. cerevisiae deletion strains, locus YNL307C, strain MCK1 (second series), hits give low values 0.655 | S. cerevisiae deletion strains, locus YOL136C, strain PFK27, hits give low values 0.843 | S. cerevisiae deletion strains, locus YOR061W, strain CKA2, hits give low values 0.908 | S. cerevisiae deletion strains, locus YOR119C, strain RIO1, hits give low values 0.734 | S. cerevisiae deletion strains, locus YOR231W, strain MKK1, hits give low values 0.91 | S. cerevisiae deletion strains, locus YPL031C, strain PHO85, hits give low values 0.704 | S. cerevisiae deletion strains, locus YPL153C, strain RAD53, hits give low values 0.764 | S. cerevisiae deletion strains, locus YPL204W, strain HRR25, hits give low values 0.678 | S. cerevisiae deletion strains, locus YPL256C, strain CLN2, hits give low values 1.08 | S. cerevisiae deletion strains, locus YPR106W, strain ISR1, hits give low values 0.966 | S. cerevisiae deletion strains, locus YPR111W, strain DBF20, hits give low values 0.952 | S. cerevisiae deletion strains, strain NNK1, hits give low values 0.93
active: S. cerevisiae deletion strains, locus YAR019C, strain CDC15, hits give low values 0.862 | S. cerevisiae deletion strains, locus YBL105C, strain PKC1, hits give low values 0.895 | S. cerevisiae deletion strains, locus YBR135W, strain CKS1, hits give low values 0.89 | S. cerevisiae deletion strains, locus YBR136W, strain MEC1, hits give low values 0.883 | S. cerevisiae deletion strains, locus YBR160W, strain CDC28, hits give low values 0.886 | S. cerevisiae deletion strains, locus YDL017W, strain CDC7, hits give low values 0.894 | S. cerevisiae deletion strains, locus YDL028C, strain MPS1, hits give low values 0.892 | [7] 0.889 | S. cerevisiae deletion strains, locus YDL108W, strain KIN28, hits give low values 0.889 | S. cerevisiae deletion strains, locus YDL132W, strain cdc53, hits give low values 0.828 | S. cerevisiae deletion strains, locus YDR052C, strain DBF4, hits give low values 0.87 | S. cerevisiae deletion strains, locus YDR054C, strain cdc34, hits give low values 0.855 | S. cerevisiae deletion strains, locus YDR226W, strain ADK1, hits give low values 0.878 | S. cerevisiae deletion strains, locus YFL009W, strain cdc4, hits give low values 0.855 | S. cerevisiae deletion strains, locus YFL029C, strain CAK1, hits give low values 0.849 | S. cerevisiae deletion strains, locus YFR028C, strain CDC14, hits give low values 0.863 | [10] 0.671 | S. cerevisiae deletion strains, locus YJR016C, strain ILV3, hits give low values 0.871 | S. cerevisiae deletion strains, locus YKL048C, strain ELM1, hits give low values 0.755 | S. cerevisiae deletion strains, locus YKL193C, strain SDS22, hits give low values 0.864 | S. cerevisiae deletion strains, locus YKL203C, strain TOR2, hits give low values 0.711 | S. cerevisiae deletion strains, locus YLR403W, strain SFP1, hits give low values 0.503 | S. cerevisiae deletion strains, locus YMR277W, strain FCP1, hits give low values 0.852 | S. cerevisiae deletion strains, locus YNL006W, strain LST8, hits give low values 0.894 | S. cerevisiae deletion strains, locus YNL161W, strain CBK1, hits give low values 0.885 | S. cerevisiae deletion strains, locus YNL207W, strain RIO2, hits give low values 0.852 | S. cerevisiae deletion strains, locus YNL222W, strain SSU72, hits give low values 0.886 | S. cerevisiae deletion strains, locus YOL078W, strain AVO1, hits give low values 0.834 | S. cerevisiae deletion strains, locus YOR329C, strain SCD5, hits give low values 0.896 | S. cerevisiae deletion strains, locus YPL209C, strain IPL1, hits give low values 0.882 | S. cerevisiae deletion strains, locus YPR025C, strain CCL1, hits give low values 0.892 | S. cerevisiae deletion strains, strain TSCII, hits give low values 0.848

Source: PubChem BioAssay AID1159580 (chemical genetic matrix, 2015)
